CRFR2-BP antag: CRF-BP/CRF-R2 complex antagonism; AID 588475; HEK293 CRF-R2/CRF-BP, CRF-induced calcium fluorescence; 350,000 tested, 0.59% active; inhibition, % at 11.8 µM;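 active = inhibition of the ligand-induced calcium signal above about 50% at the single tested concentration, limit read from the data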
MPTP inh: permeability transition pore inhibition; isolated mouse mitochondria, Ca2+ swelling absorbance, 30 min; inhibition, % at 10 µM; 360,000 tested, 1.4% active;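 active = inhibition of 50% or more, scaled per plate between neutral and stimulator controls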;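 note: 0% = DMSO wells given calcium and 100% = 1 mM EGTA wells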
ANO1 block: mouse TMEM16A channel inhibition, primary screen; Q8BHY3; HEK293 TMEM16A/YFP iodide influx fluorescence, ionomycin; normalized B-score (activity score, 25-100; higher = stronger inhibition) at 10 µM; 310,000 tested, 1.2% active; AID 588511;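 active = ratio plate-corrected score three or more library SD toward inhibition, starting fluorescence score within five deviations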;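 note: score derived from kinetic fluorescence span divided by baseline fluorescence per well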
NR3A LBD binder: modulates the human NR3A ligand-binding domain; NR3A LBD differential scanning fluorimetry, Tm shift; 0% = protein alone, 100% = glycine-bound protein; Tm shift relative to glycine control, % at 25 µM; 340,000 tested, 2.5% active; AID 1259313;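 active = melting temperature shift of at least 10% of the positive control shift, at one fixed dose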
CRFR2-BP ag: agonists of human CRF-binding protein/CRF-R2 receptor complex; HEK293 CRF-R2/CRF-BP, calcium dye fluorescence (FLIPR); percent of saturating CRF peptide response; activation, % at 13.2 µM; 350,000 tested, 0.46% active; AID 588473;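 active = activation of at least 50%, plus an integration ratio under a set limit after plate pattern correction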;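 note: plate controls were neutral control wells without compound for no effect and CRF at EC100 for full effect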
TMEM16A act: activates or potentiates the mouse TMEM16A chloride channel; Q8BHY3; HEK293 TMEM16A/YFP-H148Q/I152L, iodide quench fluorescence; active compounds read low; B-score at 10 µM; 340,000 tested, 0.3% active; AID 623877;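 active = fluorescence-ratio B-score plate-corrected deviation score at least 3 library SD below zero, with starting fluorescence score within 5 deviations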;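 note: channel opened by trigger with iodide after compound preincubation; score built on the fluorescence ratio of max minus min over baseline; more negative score means more quench and so TMEM16A activation or potentiation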
* marks the source's active call; other numbers are inactive results; i = inactive; · = not tested or not shown. Most compounds without a hit are left out; they make up all but 5.1% or so of the library.

SMILES	CRFR2-BP antag	MPTP inh	ANO1 block	NR3A LBD binder	CRFR2-BP ag	TMEM16A act
CCN1CCSc2ccc(C(=O)NCc3ccccc3F)cc21	-317	-1	i	5	280*	i
CC1(C)C[C@H]2C3=CCC4[C@@]5(C)CC[C@H](O[C@@H]6O[C@H](C(=O)O)[C@@H](O)[C@H](O)[C@H]6O)[C@@](C)(CO)C5CC[C@@]4(C)[C@]3(C)C[C@H](O)[C@@]2(CO)[C@@H](O)[C@@H]1O (stereo partly specified)	-1	0	·	-2	-1	i
CCOC(=O)c1sc(NC(=O)/C=C/c2ccccc2)nc1C	-2	8	i	10*	0	i
COc1ccc(N2CCN(C(=O)c3ccc(-c4nc5ccccc5s4)o3)CC2)cc1	10	0	·	0	1	-28*
COc1cccc(/C=C/c2ccc3cccc(O)c3n2)c1	7	0	i	8	-3	i
COc1ccc(CN(C)C(C)C(=O)Nc2ccc(S(=O)(=O)N3CCCCC3)cc2)cc1F (stereo unspecified)	-13	2	·	-2	3	i
COc1cc(SC)ccc1C(=O)Nc1ccc2c(c1)OCCO2	-7	0	i	14*	0	i
Cc1cc(SCC(=O)c2ccc(Cl)cc2)nc(=O)[nH]1	81*	-2	i	1	1	i
CN(C)c1ccc(/C=C/C(=O)c2cccc(Br)c2)cc1	-346	0	i	7	278*	i
CSC(=Nc1ccccc1)N=C(SCc1ccccc1)N(C)C	-67	24	·	11*	26	-13*
NS(=O)(=O)c1ccc(N2N=C(c3ccccc3)CC2c2cccc(F)c2)cc1 (stereo unspecified)	4	1	i	-3	-1	i
COc1ccc(C(=O)NC(NC(=S)Nc2ccc(S(N)(=O)=O)cc2)C(Cl)(Cl)Cl)cc1 (stereo unspecified)	12	3	i	13*	0	i
COc1ccc(N(C(C)=O)c2nc3ccccc3[nH]2)cc1	-1	-1	i	-1	-3	i
COCCN1C(=O)CSCC1(C)C(=O)Nc1ccc2c(c1)OCCO2 (stereo unspecified)	·	6	·	·	·	·
CC(=O)N1N=C(c2ccco2)CC1c1ccc(Cl)o1 (stereo unspecified)	6	-2	i	1	-1	i
Nc1cc(Cl)ccc1C(=O)OCC(=O)NC1CCCCCCC1	-11	0	·	-1	0	i
COc1ccc(NC(=O)c2c(F)cccc2F)cc1S(=O)(=O)Nc1ccc(Br)cc1	63*	0	i	5	5	i
Oc1cccc(Nc2nc(NCC3CCCO3)c3ccccc3n2)c1 (stereo unspecified)	26	6	i	-2	-4	·
O=Cc1sc(Nc2ccccc2)nc1Cl	-46	-1	i	-2	12	i
CNC(=O)c1cccnc1Nc1cccc(C(F)(F)F)c1	-10	6	i	-3	0	i
COc1cccc(NC(=O)COC(=O)C2C3CC4OC(=O)C2C4C3)c1 (stereo unspecified)	5	-1	i	-1	-1	i
CCS(=O)(=O)C1=NN2C(=N)/C(=C\c3ccc(OC(=O)c4ccco4)c(OC)c3)C(=O)N=C2S1	0	-1	i	1	-1	i
COc1c2ccoc2c(OC)c2oc(=O)ccc12	5	1	i	-2	1	i
CN1CCN(c2ccc(CNS(=O)(=O)c3ccccc3)cc2)CC1	6	2	i	2	0	i
O=c1[nH]c2ccccc2nc1/C=C/c1ccc(O)cc1	-152	1	·	7	104*	i
SMILES	CRFR2-BP antag	MPTP inh	ANO1 block	NR3A LBD binder	CRFR2-BP ag	TMEM16A act
COc1cccc(Nc2nc(-c3cccc(N4C(=O)c5ccccc5C4=O)c3)cs2)c1	2	2	i	33*	-1	i
CCC(=O)OCC(=O)c1c(N)n(Cc2ccccc2)c(=O)n(C)c1=O	44	0	i	-3	-1	i
O=C1N=c2ccccc2=C1c1sc(=S)n(Cc2ccccc2Cl)c1O	0	17	i	19*	-1	i
O=C(Nc1cccc(Cl)c1)c1cc(F)cc2c1OCOC2	-9	0	i	1	1	i
Cc1cc2nc3c(=O)[nH]c(=S)[nH]c3nc2cc1NC(=O)C(F)(F)F	-5	-1	i	5	17	-5.2*
O=C(O)c1ccc(Cl)cc1Nc1nc2cc(Cl)ccc2o1	20	6	25*	14*	1	i
O=C(N/N=C/c1cccc(C(F)(F)F)c1)c1cc2c(s1)-c1ccccc1CC2	2	3	i	14*	2	i
O=C(NC(NC(=S)Nc1ccccc1C(=O)O)C(Cl)(Cl)Cl)c1cccc([N+](=O)[O-])c1 (stereo unspecified)	-5	6	i	16*	2	i
N/C(=N\N=C\c1ccc2c(c1)OCO2)SC1CC(=O)N(c2ccc(C(=O)O)cc2)C1=O (stereo unspecified)	11	3	i	-1	-1	i
Cc1cccn2cc(-c3cccc(NC(=O)c4cccs4)c3)nc12	-4	-3	i	23*	0	i
O=C(CNc1cccc2ccccc12)N/N=C/c1ccc([N+](=O)[O-])cc1	-61	13	i	14*	-1	i
COC(=O)c1ccc2nc3c(cc2c1)[C@@H]1CCN2C(=O)CCC[C@H](C3)[C@H]12	87*	-1	·	-5	0	i
Clc1ccccc1NN(Cc1ccncc1)c1ccccc1Cl	53*	0	·	·	-4	·
CCCCOc1cccc(C(=O)Nc2ccc(NC(=O)c3ccco3)cc2)c1	1	-6	i	12*	0	i
COC(=O)CC1Sc2ccccc2NC1=O (stereo unspecified)	-9	0	i	14*	1	i
COC(=O)c1cc(C(=O)OC)cc(N2C(=O)CC(Sc3nc(C)cc(C)n3)C2=O)c1 (stereo unspecified)	15	-10	i	0	-1	-18*
CCN1CCN(Cc2c(O)ccc3c2O/C(=C\C=C\c2ccccc2OC)C3=O)CC1	-61	2	i	-3	74*	i
O=C(c1[nH]nc2c1CCc1ccccc1-2)N1CCN(Cc2ccc3c(c2)OCO3)CC1	-38	0	25*	-3	0	i
Cc1nnc(SCC(=O)Nc2cc(C(F)(F)F)ccc2N2CCOCC2)o1	9	2	i	0	-2	i
CCc1nnc(NC(=O)c2ccc(-c3ccc(Cl)cc3)o2)s1	16	3	i	15*	0	i

High-throughput results deposited in PubChem by several laboratories.
